About 7,900 targets were measured; listed, in parts, are those with a hit and a random draw of the rest. About 0.6% of all pairs of compound and target were hits.

Among the data in the supplement of paper PMC10849652 are log2 fold change values, retold here.

Chain of UniProt Q6P3S6 (Q6P3S6 whole entry, looked up): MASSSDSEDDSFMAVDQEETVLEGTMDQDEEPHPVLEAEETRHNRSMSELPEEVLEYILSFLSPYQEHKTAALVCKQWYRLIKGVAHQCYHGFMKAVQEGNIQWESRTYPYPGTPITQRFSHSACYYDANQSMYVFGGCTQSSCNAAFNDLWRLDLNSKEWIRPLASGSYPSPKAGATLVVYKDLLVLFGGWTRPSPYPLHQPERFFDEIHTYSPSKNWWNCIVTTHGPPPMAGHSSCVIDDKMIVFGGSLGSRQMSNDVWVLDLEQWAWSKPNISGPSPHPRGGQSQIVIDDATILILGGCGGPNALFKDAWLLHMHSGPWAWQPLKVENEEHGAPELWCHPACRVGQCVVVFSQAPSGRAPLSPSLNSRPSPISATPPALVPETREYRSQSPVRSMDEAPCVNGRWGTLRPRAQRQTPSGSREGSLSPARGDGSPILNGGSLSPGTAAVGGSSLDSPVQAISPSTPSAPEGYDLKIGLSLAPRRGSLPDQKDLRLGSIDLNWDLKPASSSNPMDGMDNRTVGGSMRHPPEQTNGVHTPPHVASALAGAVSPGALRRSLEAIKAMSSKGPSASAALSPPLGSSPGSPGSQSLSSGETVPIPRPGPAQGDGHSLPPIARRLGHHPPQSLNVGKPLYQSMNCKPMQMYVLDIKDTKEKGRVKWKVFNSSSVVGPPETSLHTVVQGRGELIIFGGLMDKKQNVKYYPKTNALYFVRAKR
Chain of UniProt P06280 (P06280 whole entry, looked up): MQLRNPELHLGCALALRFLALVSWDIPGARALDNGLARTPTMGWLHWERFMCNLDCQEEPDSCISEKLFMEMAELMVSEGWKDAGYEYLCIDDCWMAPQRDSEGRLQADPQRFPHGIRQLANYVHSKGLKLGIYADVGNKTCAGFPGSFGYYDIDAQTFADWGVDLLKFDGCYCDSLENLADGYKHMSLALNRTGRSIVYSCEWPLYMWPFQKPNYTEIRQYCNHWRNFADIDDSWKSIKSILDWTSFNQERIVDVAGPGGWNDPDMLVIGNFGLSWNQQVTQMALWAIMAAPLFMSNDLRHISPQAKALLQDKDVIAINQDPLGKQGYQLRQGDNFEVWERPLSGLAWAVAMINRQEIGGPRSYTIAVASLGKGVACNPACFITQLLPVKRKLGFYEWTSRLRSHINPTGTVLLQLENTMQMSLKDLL
Chain of UniProt P01112 (P01112 whole entry, looked up): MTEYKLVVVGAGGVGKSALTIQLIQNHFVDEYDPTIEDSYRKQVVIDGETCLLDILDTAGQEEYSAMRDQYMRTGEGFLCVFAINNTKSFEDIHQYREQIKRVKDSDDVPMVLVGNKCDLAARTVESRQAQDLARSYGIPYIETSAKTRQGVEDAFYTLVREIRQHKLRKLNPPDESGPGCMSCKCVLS
Chain of UniProt P69905 (P69905 whole entry, looked up): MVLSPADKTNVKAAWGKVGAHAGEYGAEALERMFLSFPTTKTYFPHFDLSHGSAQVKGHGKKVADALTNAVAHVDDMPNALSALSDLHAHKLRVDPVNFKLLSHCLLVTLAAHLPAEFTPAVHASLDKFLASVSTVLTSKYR
Chain of UniProt P55084 (P55084 whole entry, looked up): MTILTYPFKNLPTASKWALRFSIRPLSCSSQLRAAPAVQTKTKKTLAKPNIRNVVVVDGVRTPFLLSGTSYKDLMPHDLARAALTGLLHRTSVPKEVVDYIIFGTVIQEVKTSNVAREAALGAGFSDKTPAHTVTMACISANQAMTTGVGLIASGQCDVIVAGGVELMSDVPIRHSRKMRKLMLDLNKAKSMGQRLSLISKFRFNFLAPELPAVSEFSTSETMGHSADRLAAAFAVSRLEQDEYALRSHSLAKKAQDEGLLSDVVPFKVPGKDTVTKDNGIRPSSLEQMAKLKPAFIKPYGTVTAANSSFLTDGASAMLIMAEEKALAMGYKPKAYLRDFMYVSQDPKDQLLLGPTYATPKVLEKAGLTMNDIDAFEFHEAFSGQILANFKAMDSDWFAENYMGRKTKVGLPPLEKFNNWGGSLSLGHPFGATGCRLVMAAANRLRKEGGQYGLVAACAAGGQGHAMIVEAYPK
Chain of UniProt Q53FT3 (Q53FT3 whole entry, looked up): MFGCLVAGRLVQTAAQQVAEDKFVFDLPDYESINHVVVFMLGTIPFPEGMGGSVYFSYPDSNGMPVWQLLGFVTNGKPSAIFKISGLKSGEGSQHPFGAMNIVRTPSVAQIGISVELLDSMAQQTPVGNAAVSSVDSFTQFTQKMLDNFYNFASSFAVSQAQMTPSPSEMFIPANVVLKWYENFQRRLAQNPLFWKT
Chain of UniProt P55795 (P55795 whole entry, looked up): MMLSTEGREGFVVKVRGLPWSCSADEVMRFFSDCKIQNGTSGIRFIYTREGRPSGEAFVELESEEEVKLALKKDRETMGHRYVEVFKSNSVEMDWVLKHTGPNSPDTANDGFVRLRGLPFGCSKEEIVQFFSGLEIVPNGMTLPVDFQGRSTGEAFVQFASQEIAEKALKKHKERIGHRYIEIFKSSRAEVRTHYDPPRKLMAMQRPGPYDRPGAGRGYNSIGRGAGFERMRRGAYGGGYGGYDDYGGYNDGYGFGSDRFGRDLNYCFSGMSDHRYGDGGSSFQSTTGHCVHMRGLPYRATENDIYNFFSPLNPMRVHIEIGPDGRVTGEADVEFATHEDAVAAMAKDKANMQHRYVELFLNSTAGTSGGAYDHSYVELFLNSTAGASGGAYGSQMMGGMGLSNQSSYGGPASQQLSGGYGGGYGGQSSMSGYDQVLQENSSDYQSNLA
Chain of UniProt P09105 (P09105 whole entry, looked up): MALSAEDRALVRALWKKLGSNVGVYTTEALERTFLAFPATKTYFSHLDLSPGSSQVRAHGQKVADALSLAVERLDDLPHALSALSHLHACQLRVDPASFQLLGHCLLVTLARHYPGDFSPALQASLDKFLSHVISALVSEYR
Chain of UniProt Q9P2H3 (Q9P2H3 whole entry, looked up): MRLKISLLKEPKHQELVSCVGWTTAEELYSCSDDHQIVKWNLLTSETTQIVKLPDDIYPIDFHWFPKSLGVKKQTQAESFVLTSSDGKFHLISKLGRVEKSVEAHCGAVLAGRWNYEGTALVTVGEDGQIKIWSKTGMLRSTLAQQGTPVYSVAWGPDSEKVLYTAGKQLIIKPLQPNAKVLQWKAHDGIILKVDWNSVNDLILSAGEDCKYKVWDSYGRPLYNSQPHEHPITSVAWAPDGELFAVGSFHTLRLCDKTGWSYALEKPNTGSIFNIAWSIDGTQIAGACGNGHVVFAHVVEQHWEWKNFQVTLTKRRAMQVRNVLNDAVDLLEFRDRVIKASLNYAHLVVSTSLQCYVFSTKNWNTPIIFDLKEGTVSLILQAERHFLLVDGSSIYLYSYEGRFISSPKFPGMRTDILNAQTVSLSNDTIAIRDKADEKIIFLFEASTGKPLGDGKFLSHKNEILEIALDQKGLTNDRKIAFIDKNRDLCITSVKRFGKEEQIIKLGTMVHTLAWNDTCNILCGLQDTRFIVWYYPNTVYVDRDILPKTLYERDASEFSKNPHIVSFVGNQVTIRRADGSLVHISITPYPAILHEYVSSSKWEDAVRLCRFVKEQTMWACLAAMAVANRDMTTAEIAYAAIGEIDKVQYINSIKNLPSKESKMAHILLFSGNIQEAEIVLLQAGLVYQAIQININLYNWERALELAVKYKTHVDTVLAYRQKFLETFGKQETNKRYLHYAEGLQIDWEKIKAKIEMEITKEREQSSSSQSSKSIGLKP
Chain of UniProt Q6Y7W6 (Q6Y7W6 whole entry, looked up): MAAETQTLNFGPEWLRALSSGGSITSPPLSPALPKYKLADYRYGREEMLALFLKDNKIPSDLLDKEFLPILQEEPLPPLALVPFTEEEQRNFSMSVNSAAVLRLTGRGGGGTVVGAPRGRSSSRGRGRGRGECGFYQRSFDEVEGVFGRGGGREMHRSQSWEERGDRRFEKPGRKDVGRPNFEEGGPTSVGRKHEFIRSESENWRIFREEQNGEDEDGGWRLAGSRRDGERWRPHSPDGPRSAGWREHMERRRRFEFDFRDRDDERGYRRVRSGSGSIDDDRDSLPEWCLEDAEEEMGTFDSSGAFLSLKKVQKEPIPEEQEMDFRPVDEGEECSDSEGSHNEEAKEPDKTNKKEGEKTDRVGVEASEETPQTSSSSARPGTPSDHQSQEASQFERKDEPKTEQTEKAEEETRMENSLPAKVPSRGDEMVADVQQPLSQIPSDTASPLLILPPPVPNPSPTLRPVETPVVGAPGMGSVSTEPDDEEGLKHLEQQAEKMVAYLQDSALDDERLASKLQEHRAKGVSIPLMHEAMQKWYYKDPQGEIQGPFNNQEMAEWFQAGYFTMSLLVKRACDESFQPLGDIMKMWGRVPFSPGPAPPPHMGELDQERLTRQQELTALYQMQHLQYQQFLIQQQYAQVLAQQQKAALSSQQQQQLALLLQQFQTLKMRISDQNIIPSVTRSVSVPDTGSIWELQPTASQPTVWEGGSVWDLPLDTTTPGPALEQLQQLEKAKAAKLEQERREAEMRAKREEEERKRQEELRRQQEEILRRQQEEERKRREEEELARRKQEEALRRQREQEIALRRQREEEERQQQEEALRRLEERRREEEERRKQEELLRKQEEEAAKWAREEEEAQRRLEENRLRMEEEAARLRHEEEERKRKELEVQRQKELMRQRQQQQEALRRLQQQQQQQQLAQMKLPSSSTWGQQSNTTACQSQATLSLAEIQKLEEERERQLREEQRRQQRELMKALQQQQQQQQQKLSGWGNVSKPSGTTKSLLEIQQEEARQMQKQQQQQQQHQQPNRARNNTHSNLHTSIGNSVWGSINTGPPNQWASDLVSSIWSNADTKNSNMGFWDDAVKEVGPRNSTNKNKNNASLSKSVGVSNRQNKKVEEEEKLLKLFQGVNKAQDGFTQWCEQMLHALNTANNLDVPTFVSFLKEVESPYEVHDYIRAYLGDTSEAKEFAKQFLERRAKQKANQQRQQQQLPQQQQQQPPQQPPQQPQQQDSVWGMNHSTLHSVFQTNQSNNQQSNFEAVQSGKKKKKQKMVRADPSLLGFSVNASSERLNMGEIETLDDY

Compound in the first test: Cc1ccc(NC(=O)c2ccc(CN3CC[C@H](N(C)C)C3)c(C(F)(F)F)c2)cc1Nc1nccc(-c2cncnc2)n1 [bafetinib]
Put plainly: log2 fold change, soluble protein after heating vs DMSO (PISA); higher = thermal stabilisation; K562 cells, 10 uM, 30 min; active = over 0.2 and 3.5 SD of the protein, either way, in both replicates (recomputed). In a few lines:
(§1)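 K562 cells at 2×10^6 cells/mL were treated for 30 min with 10 μM compound, and aliquots were heated for 3 min over 48°C-58°C before pooling. Extraction used PBS with 0.5% NP-40 at 4°C, and soluble protein was the supernatant after 21,000xg for 90 min, measured by TMTpro 16plex LC-MS/MS with channel sums equalised. Thermal stability values, relative to control samples and from duplicates, are log2 fold changes.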
Take GLA (UniProt P06280): the log2 fold change is -0.529 (active).
For FBXO42 (UniProt Q6P3S6), the log2 fold change was -0.014 (inactive).
For the target HRAS (UniProt P01112), the log2 fold change was -0.033 (inactive).
On to IFT80 isoform 3 (UniProt Q9P2H3), for which the log2 fold change is -0.127 (inactive).
Regarding HBA1 (UniProt P69905), the log2 fold change is -0.013 (inactive).
Consider HIKESHI (UniProt Q53FT3), for which the log2 fold change is -0.003 (inactive).
The same measure, in the same setting: in the case of HADHB (UniProt P55084) it was 0.251 (inactive).
For GOPC (UniProt Q9HD26), the log2 fold change was 0.233 (inactive).
HBQ1 (UniProt P09105): the log2 fold change is 0.028 (inactive).
As for HNRNPH2 (UniProt P55795), the log2 fold change is 0.056 (inactive).
Turning to GIGYF2 (UniProt Q6Y7W6), the log2 fold change was -0.076 (inactive).

Compound in another test: Cc1cccc(CC(=O)N2CCc3c2ccc(-c2cn(C)c4ncnc(N)c24)c3F)n1
Described as above. In a few lines: as §1
With HSPA8 (UniProt E9PK54), the log2 fold change is -0.069 (inactive).
Take FUCA1 (UniProt P04066): the log2 fold change is -0.001 (inactive).
Regarding GCSH (UniProt P23434), the log2 fold change is 0.095 (inactive).
For IFNGR1 (UniProt P15260), the log2 fold change is -0.027 (inactive).
On the same count and under the same terms, in the case of GSTM4 (UniProt Q03013) it was 0.002 (inactive); in that of GHDC (UniProt Q8N2G8), 0.018 (inactive).
For FUBP3 (UniProt Q96I24), the log2 fold change was 0.009 (inactive).
With GLCCI1 (UniProt Q86VQ1), the log2 fold change was 0.037 (inactive).
FAT1 (UniProt Q14517): the log2 fold change is 0.044 (inactive).
Same read-out and setting: for FECH isoform 2 (UniProt P22830) the value was -0.125 (inactive).
As to GSTT1 (UniProt P30711), the log2 fold change is -0.144 (inactive).
For the target HECTD1 (UniProt Q9ULT8), the log2 fold change is 0.029 (inactive).
For the target FHOD1 (UniProt Q9Y613), the log2 fold change is -0.005 (inactive).
The same measure, in the same setting: in the case of GLRX3 (UniProt O76003) it was 0.025 (inactive); in that of HDAC2 (UniProt Q92769), -0.046 (inactive); in that of HMGCR isoform 3 (UniProt P04035), 0.016 (inactive).
Still for that read-out and setting: in the case of HSPA8 (UniProt P11142) it was -0.008 (inactive); in that of GLYR1 (UniProt Q49A26), -0.015 (inactive); in that of HNRNPK isoform 2 (UniProt P61978), 0.007 (inactive).
Take HDAC7 isoform 5 (UniProt Q8WUI4): the log2 fold change is 0.033 (inactive).
Take FASTKD1 (UniProt Q53R41): the log2 fold change is -0.021 (inactive).
As for GNL1 (UniProt P36915), the log2 fold change was 0.019 (inactive).
Regarding GTF2E1 (UniProt P29083), the log2 fold change was 0.037 (inactive).
In the case of GLA (UniProt P06280), the log2 fold change was -0.051 (inactive).
In the case of FBXO42 (UniProt Q6P3S6), the log2 fold change is -0.006 (inactive).
On to HRAS (UniProt P01112), for which the log2 fold change was 0.063 (inactive).
As for IFT80 isoform 3 (UniProt Q9P2H3), the log2 fold change was 0.077 (inactive).
For HBA1 (UniProt P69905), the log2 fold change is 0.138 (inactive).
As for HIKESHI (UniProt Q53FT3), the log2 fold change was 0.02 (inactive).
Same read-out and setting: for HADHB (UniProt P55084) the value was 0.132 (inactive); for GOPC (UniProt Q9HD26), -0.131 (inactive); for HBQ1 (UniProt P09105), 0.046 (inactive).
Same read-out and setting: for HNRNPH2 (UniProt P55795) the value was 0.006 (inactive).
In the case of GIGYF2 (UniProt Q6Y7W6), the log2 fold change is 0.045 (inactive).

Compound in the next test: Cc1cn(-c2cc(NC(=O)c3ccc(C)c(Nc4nccc(-c5cccnc5)n4)c3)cc(C(F)(F)F)c2)cn1 [nilotinib]
Described as above. An outline of the steps:
as §1
On to HSPA8 (UniProt E9PK54), for which the log2 fold change is -0.105 (inactive).
Take FUCA1 (UniProt P04066): the log2 fold change was -0.011 (inactive).
With GCSH (UniProt P23434), the log2 fold change was -0.022 (inactive).
As to IFNGR1 (UniProt P15260), the log2 fold change was 0.075 (inactive).
With GSTM4 (UniProt Q03013), the log2 fold change was 0.001 (inactive).
With GHDC (UniProt Q8N2G8), the log2 fold change is 0.036 (inactive).
In the case of FUBP3 (UniProt Q96I24), the log2 fold change is -0.051 (inactive).
As for GLCCI1 (UniProt Q86VQ1), the log2 fold change is 0.073 (inactive).
Consider FAT1 (UniProt Q14517), for which the log2 fold change was 0.013 (inactive).
As to FECH isoform 2 (UniProt P22830), the log2 fold change is 0.189 (inactive).
On the same count and under the same terms, in the case of GSTT1 (UniProt P30711) it was 0.056 (inactive).
For the target HECTD1 (UniProt Q9ULT8), the log2 fold change is -0.111 (inactive).
On to FHOD1 (UniProt Q9Y613), for which the log2 fold change was -0.089 (inactive).
Still for that read-out and setting: in the case of GLRX3 (UniProt O76003) it was -0.048 (inactive); in that of HDAC2 (UniProt Q92769), -0.01 (inactive).
As to HMGCR isoform 3 (UniProt P04035), the log2 fold change is -0.241 (inactive).
HSPA8 (UniProt P11142): the log2 fold change is 0.081 (inactive).
For the target GLYR1 (UniProt Q49A26), the log2 fold change was 0.082 (inactive).
Turning to HNRNPK isoform 2 (UniProt P61978), the log2 fold change is -0.084 (inactive).
For the target HDAC7 isoform 5 (UniProt Q8WUI4), the log2 fold change is 0.024 (inactive).
For FASTKD1 (UniProt Q53R41), the log2 fold change was -0.183 (inactive).
GNL1 (UniProt P36915): the log2 fold change is -0.024 (inactive).
Still for that read-out and setting: in the case of GTF2E1 (UniProt P29083) it was -0.112 (inactive).
Regarding GLA (UniProt P06280), the log2 fold change is 0.021 (inactive).
Take FBXO42 (UniProt Q6P3S6): the log2 fold change is -0.006 (inactive).
On the same count and under the same terms, in the case of HRAS (UniProt P01112) it was 0.109 (inactive).
Consider IFT80 isoform 3 (UniProt Q9P2H3), for which the log2 fold change was -0.059 (inactive).
HBA1 (UniProt P69905): the log2 fold change is 0.029 (inactive).
Consider HIKESHI (UniProt Q53FT3), for which the log2 fold change is -0.062 (inactive).
With HADHB (UniProt P55084), the log2 fold change is 0.074 (inactive).
As to GOPC (UniProt Q9HD26), the log2 fold change is 0.009 (inactive).
Regarding HBQ1 (UniProt P09105), the log2 fold change was 0.054 (inactive).
In the case of HNRNPH2 (UniProt P55795), the log2 fold change was -0.09 (inactive).
As for GIGYF2 (UniProt Q6Y7W6), the log2 fold change is -0.161 (inactive).
